Experimental data from article PMC4336329 (PLoS ONE, 2015).
Out of some 310,000 compounds screened, about 14,000 (4.5%) showed an effect of 50% or more. Effects have a minus sign here. What follows is part of a selection rich in strong results, with near analogues and random picks from the rest.
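Note: peak tail current of the secondary pulse compared with the same well before compound.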

These compounds were tested against human ether-à-go-go-related gene (hERG) potassium channel (human, UniProt Q12809) (assay: primary screen, population patch clamp on CHO cells stably expressing hERG; higher = less effect of the substance).
Chain of human ether-à-go-go-related gene (hERG) potassium channel (Q12809 whole entry, looked up): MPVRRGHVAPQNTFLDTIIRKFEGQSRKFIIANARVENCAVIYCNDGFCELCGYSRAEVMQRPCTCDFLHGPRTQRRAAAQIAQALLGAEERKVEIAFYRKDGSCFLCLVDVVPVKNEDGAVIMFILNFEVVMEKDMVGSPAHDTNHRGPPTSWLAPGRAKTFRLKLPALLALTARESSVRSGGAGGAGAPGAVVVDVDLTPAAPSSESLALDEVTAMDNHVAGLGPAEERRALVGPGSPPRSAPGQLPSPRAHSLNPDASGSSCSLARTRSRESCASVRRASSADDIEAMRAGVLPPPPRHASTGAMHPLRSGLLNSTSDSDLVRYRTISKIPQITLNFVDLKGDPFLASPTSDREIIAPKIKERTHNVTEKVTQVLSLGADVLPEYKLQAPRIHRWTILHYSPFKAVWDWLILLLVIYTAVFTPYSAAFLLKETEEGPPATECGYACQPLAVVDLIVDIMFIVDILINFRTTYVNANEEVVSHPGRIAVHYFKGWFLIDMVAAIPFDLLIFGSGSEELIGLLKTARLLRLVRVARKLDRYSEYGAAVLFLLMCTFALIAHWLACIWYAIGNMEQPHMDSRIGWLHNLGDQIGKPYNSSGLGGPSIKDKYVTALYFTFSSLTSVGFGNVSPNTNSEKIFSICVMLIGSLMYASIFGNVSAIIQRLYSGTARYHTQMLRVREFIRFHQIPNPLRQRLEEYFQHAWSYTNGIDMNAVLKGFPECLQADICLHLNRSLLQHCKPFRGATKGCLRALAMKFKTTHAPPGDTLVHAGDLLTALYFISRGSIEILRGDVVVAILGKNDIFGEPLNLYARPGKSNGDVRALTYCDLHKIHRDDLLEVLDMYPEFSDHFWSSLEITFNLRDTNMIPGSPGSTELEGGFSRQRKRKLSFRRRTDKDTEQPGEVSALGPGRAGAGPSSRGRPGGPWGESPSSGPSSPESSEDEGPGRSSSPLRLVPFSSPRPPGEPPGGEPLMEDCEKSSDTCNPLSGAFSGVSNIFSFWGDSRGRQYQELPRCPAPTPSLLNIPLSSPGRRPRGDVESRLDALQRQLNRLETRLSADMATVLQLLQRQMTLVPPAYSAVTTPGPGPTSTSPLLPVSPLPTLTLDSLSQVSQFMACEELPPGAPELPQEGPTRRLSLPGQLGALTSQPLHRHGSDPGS
With `CC(=O)c1oc2ccccc2c1NC(=O)CN1CCCCC1.Cl` the “hERG current change (%, negative = inhibition) at 10uM” value was 7.19%. In the case of `Cc1cccc(NC(=O)CSCC(=O)N=c2sccn2C)c1`, the “hERG current change (%, negative = inhibition) at 10uM” value is reported as -20.2%. `COc1cccc(CCC(=O)N2CCC(n3nccc3NC(=O)C3CCOC3)CC2)c1` (stereo not drawn) was tested, and the “hERG current change (%, negative = inhibition) at 10uM” value was 14.9%. In the case of `CCNC(=S)N1CCN(CCN2C(=O)c3cccc4cccc(c34)C2=O)CC1`, the “hERG current change (%, negative = inhibition) at 10uM” value is reported as 0.247%. In the case of `CC(/C=C/c1ccco1)=N\NC(=O)c1cc(C)[nH]n1`, the “hERG current change (%, negative = inhibition) at 10uM” value is reported as 5.55%. With `O=C(Nc1ccccc1N1CCCCC1)C1CCN(C(=O)c2ccc(Cl)cc2)CC1` the “hERG current change (%, negative = inhibition) at 10uM” value was -69.9%. `CCOC(=O)Cc1csc(NS(=O)(=O)Cc2ccccc2)n1` was tested, and the “hERG current change (%, negative = inhibition) at 10uM” value was 3.54%. With `COc1cccc(CNCCc2ccccc2)c1OC.Cl` the “hERG current change (%, negative = inhibition) at 10uM” value was 5.21%. With `Cc1ccc(S(=O)(=O)N2CCN(c3nccnc3C#N)CC2)cc1` the “hERG current change (%, negative = inhibition) at 10uM” value was -54.8%. For `Cc1ccc(S(=O)(=O)Oc2cccc(N3C(=O)C4CC=CCC4C3=O)c2)cc1` (stereo not drawn), the “hERG current change (%, negative = inhibition) at 10uM” value was -17.3%. For `CC(=O)c1ccc(N2CCN(C(=O)c3cc(-c4ccc5c(c4)OCO5)nc4ccccc34)CC2)cc1`, the “hERG current change (%, negative = inhibition) at 10uM” value was 2.88%. `CC1CC1C(=O)OCC(=O)Nc1ccccc1Oc1ccccc1` (stereo not drawn) was tested, and the “hERG current change (%, negative = inhibition) at 10uM” value was 13.9%. With `NC(=O)c1ccc(NC(=O)CNCc2ccccc2Cl)cc1` the “hERG current change (%, negative = inhibition) at 10uM” value was 8.82%. In the case of `COc1ccc(C(=O)N/C(=C\c2cn(C)c3ccccc23)C(=O)N2CCN(C)CC2)cc1OC`, the “hERG current change (%, negative = inhibition) at 10uM” value is reported as -3.26%. With `COc1cc(NC(=O)c2ccccc2)c(OC)cc1NC(=O)CN1C(=O)NC2(CCCCC2C)C1=O` (stereo not drawn) the “hERG current change (%, negative = inhibition) at 10uM” value was -49.8%. `O=C1CN(C(=O)CSc2nc3ccccc3c(=O)n2CCCN2CCOCC2)c2ccccc2N1` was tested, and the “hERG current change (%, negative = inhibition) at 10uM” value was -19.7%. `CCc1ccccc1NC(=O)CN1CCC(NC(=O)COC)CC1.Cl` was tested, and the “hERG current change (%, negative = inhibition) at 10uM” value was 13.4%. In the case of `CCOC(=O)C1CCN(CC(O)COC(CC)c2ccccc2)CC1.Cl` (stereo not drawn), the “hERG current change (%, negative = inhibition) at 10uM” value is reported as -63.7%. `CN(CC(=O)NCc1ccc(F)cc1)S(=O)(=O)c1cccc2nsnc12` was tested, and the “hERG current change (%, negative = inhibition) at 10uM” value was -21.1%. With `COc1ccc(-c2nnc(SCc3ccc(C(=O)O)cc3)o2)cc1OC` the “hERG current change (%, negative = inhibition) at 10uM” value was 13.7%. `COc1ccc(C(=O)NCCN2CCCC2)cc1.Cl` was tested, and the “hERG current change (%, negative = inhibition) at 10uM” value was 3.56%. `COc1ccc(Cl)cc1NC(=O)CSc1nnc(Cc2cccn2C)n1-c1ccc(F)cc1` was tested, and the “hERG current change (%, negative = inhibition) at 10uM” value was -34.6%. With `COc1cc2cc(C(C)(C)O)oc(=O)c2cc1OC` the “hERG current change (%, negative = inhibition) at 10uM” value was 13%. For `CCOc1ccc(N2C(=O)/C(=C/c3ccco3)N(C)C2=S)cc1`, the “hERG current change (%, negative = inhibition) at 10uM” value was -4.46%. With `CN(C)S(=O)(=O)N1CCCC(C(=O)c2ccc(-c3ccccc3)c(F)c2)C1` (stereo not drawn) the “hERG current change (%, negative = inhibition) at 10uM” value was 7.39%. With `CCn1c(SCC(=O)N(Cc2ccccc2)C2CCS(=O)(=O)C2)nc2ccccc2c1=O` (stereo not drawn) the “hERG current change (%, negative = inhibition) at 10uM” value was -61%. With `CCN1CCN(CCc2nc3cc(NC(=O)COc4ccccc4)ccc3n2C)CC1` the “hERG current change (%, negative = inhibition) at 10uM” value was -49.8%. In the case of `O=C(O)C(Cc1c[nH]c2ccccc12)NS(=O)(=O)c1ccc(Br)cc1` (stereo not drawn), the “hERG current change (%, negative = inhibition) at 10uM” value is reported as 8.36%. `Cc1ccc(/C=C/C(=O)N2CCCC(C)C2)cc1` (stereo not drawn) was tested, and the “hERG current change (%, negative = inhibition) at 10uM” value was -8.25%. For `CCCn1c(=O)c2sccc2n2c(CCCC(=O)NCc3cccnc3)nnc12`, the “hERG current change (%, negative = inhibition) at 10uM” value was 19.2%. With `O=C(NC1CCCC1)C(c1ccncc1)N(C(=O)c1csnn1)c1cccc(F)c1` (stereo not drawn) the “hERG current change (%, negative = inhibition) at 10uM” value was 17.2%. For `COc1ccc(NC(=O)C2CC(=O)N(Cc3ccco3)C2)cc1Cl` (stereo not drawn), the “hERG current change (%, negative = inhibition) at 10uM” value was -4.14%. In the case of `COc1ccc(CNc2ncc(-c3ccccc3)n2C)c2ccccc12.O=C(O)C(=O)O`, the “hERG current change (%, negative = inhibition) at 10uM” value is reported as -34.5%. With `COc1cccc(N2CCN(C(=O)c3ccc(CS(=O)Cc4ccccc4Cl)o3)CC2)c1` (stereo not drawn) the “hERG current change (%, negative = inhibition) at 10uM” value was -70.7%. With `CCC(C)NC(=O)Cn1cc(S(=O)(=O)N2CCN(c3ccccc3F)CC2)c2ccccc2c1=O` (stereo not drawn) the “hERG current change (%, negative = inhibition) at 10uM” value was -4.4%. In the case of `O=C(CCCSc1nc2ccccc2[nH]1)Nc1ccccc1`, the “hERG current change (%, negative = inhibition) at 10uM” value is reported as 7.05%. With `COc1cc(Nc2nc(SCC#N)nc3ccccc23)cc(OC)c1OC` the “hERG current change (%, negative = inhibition) at 10uM” value was -32%. In the case of `Cn1c(CN2CCCC2)nc2cc(NC(=O)COc3ccccc3)ccc21`, the “hERG current change (%, negative = inhibition) at 10uM” value is reported as -34.1%. With `Cl.N=c1sccn1CC(=O)Nc1cc(Cl)ccc1Oc1ccccc1` the “hERG current change (%, negative = inhibition) at 10uM” value was -75.2%. `Cn1cc(/C=C(\NC(=O)c2ccccc2Cl)C(=O)NCCCn2ccnc2)c2ccccc21` was tested, and the “hERG current change (%, negative = inhibition) at 10uM” value was 8.3%. In the case of `CCCn1ncc(CN2CCCC(C(=O)c3cccc(OC(C)C)c3)C2)c1C` (stereo not drawn), the “hERG current change (%, negative = inhibition) at 10uM” value is reported as -48.8%. With `CN(/N=C/c1ccncc1)c1cnc2ccccc2n1` the “hERG current change (%, negative = inhibition) at 10uM” value was 19.3%. `Cc1ccccc1-n1c(-c2csc(C)c2C)n[nH]c1=S` was tested, and the “hERG current change (%, negative = inhibition) at 10uM” value was 17.6%. With `O=c1[nH]c(=S)n(CCC2=CCCCC2)c(O)c1C=NC1CCN(Cc2ccccc2)CC1` the “hERG current change (%, negative = inhibition) at 10uM” value was -55%. In the case of `COc1cccc(CN(C)C(=O)C2CC(=O)N(c3ccc4c(c3)OCCO4)C2)c1` (stereo not drawn), the “hERG current change (%, negative = inhibition) at 10uM” value is reported as 12.1%. With `COc1ccccc1N1CCN(Cc2ccco2)CC1.O=C(O)C(=O)O` the “hERG current change (%, negative = inhibition) at 10uM” value was -26.4%. In the case of `COc1ccc(Nc2nc(N3CCCC3)c3ccccc3n2)cc1.Cl`, the “hERG current change (%, negative = inhibition) at 10uM” value is reported as -70%. `CCc1cc(=O)oc2cc(C)cc(OCC(=O)N3CCC(C(=O)NC(C)C)(c4ccccc4)CC3)c12` was tested, and the “hERG current change (%, negative = inhibition) at 10uM” value was -43.6%. With `OC(COC(c1ccccc1)c1ccccc1)CN1CCOCC1` (stereo not drawn) the “hERG current change (%, negative = inhibition) at 10uM” value was -5.77%. `Cc1ccc(C(OCC(O)CNC(C)c2ccccc2)c2ccccc2)cc1` (stereo not drawn) was tested, and the “hERG current change (%, negative = inhibition) at 10uM” value was -58.2%. In the case of `O=[N+]([O-])c1ccc(-c2c(O)c3ccccc3c3nc4ccccc4nc23)cc1`, the “hERG current change (%, negative = inhibition) at 10uM” value is reported as 18%. For `Cc1ccc(-c2nnc(N3CCN(C(=O)CN4CCOCC4)CC3)c3ccccc23)cc1`, the “hERG current change (%, negative = inhibition) at 10uM” value was -31.5%. With `COc1cccc(OC)c1OCCCCCCN1CCN(C)CC1.Cl` the “hERG current change (%, negative = inhibition) at 10uM” value was 8.54%. With `O=C(CN1CCN(c2ccccc2F)CC1)Nc1ccccc1F` the “hERG current change (%, negative = inhibition) at 10uM” value was -1.86%. In the case of `CCOC(=O)Cc1cc(=O)n2[nH]c(-c3ccc(Cl)cc3)cc2n1`, the “hERG current change (%, negative = inhibition) at 10uM” value is reported as -20.4%. In the case of `CC1CC(C)CN(CCOc2ccc(Cl)cc2Cl)C1.O=C(O)C(=O)O` (stereo not drawn), the “hERG current change (%, negative = inhibition) at 10uM” value is reported as -67.3%. `COc1ccc(N(CC(=O)NCc2cccnc2)S(=O)(=O)c2c(C)nn(C)c2C)cc1` was tested, and the “hERG current change (%, negative = inhibition) at 10uM” value was 3.1%. With `CCOCCn1c(CN2CCN(c3ccc(OC)cc3)CC2)nc2c1c(=O)n(C)c(=O)n2C` the “hERG current change (%, negative = inhibition) at 10uM” value was -41.2%. For `CCN(CC)CCn1c(=N)n(CC(O)COc2ccccc2)c2ccccc21.Cl` (stereo not drawn), the “hERG current change (%, negative = inhibition) at 10uM” value was -52.1%. `O=C(Nc1cccc(S(=O)(=O)N2CCCCC2)c1)C1CCC1` was tested, and the “hERG current change (%, negative = inhibition) at 10uM” value was 3.43%.
